HSF1 activator = HSF-1 activators, primary screen, NIH3T3-HGL cells, MG132 stress, luminescence, single point; NIH3T3-HGL HSF-1 luciferase reporter, 8 h; 100% = twice DMSO control signal; activation, % at 9 µM; actives 1.7% (n = 300,000); AID 504408, 2011;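 active means mean replicate activation of at least 50% with a set share of replicates each reaching 50%; inconclusive means only one of those two conditions met; inactive means mean below 50% and too few replicates reaching it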;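 further: 0% = median of the neutral control wells and 100% = twice that signal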
MITF act = activators of MITF-driven TRPM1 promoter reporter, primary screen, cell-based, SK-MEL-5, luciferase, single point; SK-MEL-5 TRPM1-promoter luciferase, 24 h; % of positive control, neutral wells = 0; activation, % at 12.5 µM; actives 0.75% (n = 300,000); AID 588334, 2011;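 active means mean activation of at least 80% with every replicate also reaching 80%; inconclusive means mean reaches 80% but some replicate falls short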;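 further: 0% = neutral control wells and 100% = parthenolide positive control wells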
Wnt bcat act = Wnt/beta-catenin pathway activators, primary screen, cell-based, plate reader, single point; Wnt/beta-catenin reporter cell assay, activator; activation, % at 9.35 µM; actives 1.2% (n = 300,000); in the data active means activation above about 30%, passing the limit was not always enough; inconclusive means no clear call, values can overlap the other calls;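 further: 0% = neutral control wells and 100% = positive control wells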
HSF1 inhib = HSF1 inhibitors in luciferase reporter cells, primary screen, cell-based, NIH3T3, luminescence | NIH3T3-HGL HSE-luciferase, MG132-induced, luminescence 8 h; stronger effect = lower value | activity change, negative = inhibition, % at 7.5 µM (by protocol) | actives 0.77% (n = 300,000) | AID 2098, 2009;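 active means more than half of replicate wells show activity change below -50%, luminescence cut by over half; inconclusive means some wells, but at most half, below -50%; inactive means no replicate well below -50%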;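 further: luciferase reports HSF-1 transcriptional activity via heat shock element; 0% = median of DMSO wells and -100% = zero luminescence signal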
esBAF inh = Bmi1 luciferase reporter increase in mESCs, primary screen, esBAF inhibitor project, mouse ES cells, Bmi1 luciferase knock-in, single point | 24 h; 100% = twice the neutral-well signal | reporter increase, % at 12.5 µM | actives 2% (n = 350,000) | AID 602393, 2012; in the data active means activation above about 40%; inconclusive means no clear call, values can overlap the other calls;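 further: 0% = median of the plate's neutral control wells and 100% = double that signal; a rise in the Bmi1 reporter signal indicates esBAF inhibition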
An asterisk follows results filed as active; ? = inconclusive; nt = no result shown. Compounds with a hit are over-represented: about 3.9% of the library has one in this group of screens.

SMILES	HSF1 activator	MITF act	Wnt bcat act	HSF1 inhib	esBAF inh
COc1ccc(-c2csc(N(Cc3ccco3)C(=O)c3cccs3)n2)cc1	-4	-3	41*	1	22
N#C/C(=C\c1ccc(N2CCCCC2)o1)C(=O)Nc1cccc(Br)c1	28	4	38*	14	nt
Cc1ccc(O)c(NC(=O)c2cc(-c3ccccc3Cl)on2)c1	10	nt	-3	8	52*
CCc1sc(C(=O)Nc2nccs2)cc1C	28	56	47*	16	-1
COc1ccc(CCNC(=O)C2CCCN(Cc3nc(-c4ccccc4C)oc3C)C2)cc1OC (centres undefined)	72*	-10	nt	29	-6
C[C@@H]1CCCCO[C@H](CN(C)Cc2ccc(Cl)c(Cl)c2)[C@@H](C)CN([C@@H](C)CO)C(=O)c2cc(NC(=O)Nc3ccc4c(c3)OCO4)ccc2O1	nt	nt	nt	nt	0
O=C(COC(=O)CNC(=O)c1ccccc1F)Nc1cccnc1Cl	-81	-13	-1	-77*	-6
C[C@@H]1CN([C@H](C)CO)C(=O)Cc2cc(NC(=O)CCC(F)(F)F)ccc2O[C@@H]1CN(C)Cc1ccc2c(c1)OCO2	nt	nt	nt	nt	-5
Cc1cc(Cl)c2oc(C(=O)N3CCN(c4cccc(C)n4)CC3)c(C)c2c1	73*	nt	18	38	74*
O=C(Nc1ccccn1)c1ccc(Cl)s1	37	161*	16	23	nt
CN(C(=O)CN1C(=O)S/C(=C\c2ccccc2)C1=O)C1CCS(=O)(=O)C1 (centres undefined)	-89	1	0	-86*	-1
O=S(=O)(NCc1ccccn1)c1ccc2ccccc2c1	72*	12	1	38	4
Oc1ccc(N=Cc2ccc(OCc3ccccc3)cc2)cc1	65*	-35	15	40	48*
c1ccc(CSc2nc3ccccc3[nH]2)cc1	?	111*	68*	35	-29
C/C(=N\NC(=O)c1ccco1)c1ccc(-c2ccccc2)cc1	20	76	26	14	59*
C[C@@H]1CN([C@H](C)CO)C(=O)Cc2cc(NS(=O)(=O)c3ccc(Cl)cc3)ccc2O[C@H]1CN(C)C(=O)Nc1ccc2c(c1)OCO2	nt	nt	nt	nt	4
CCCNC(=O)N1C[C@@H](C)[C@@H](OC)CN(C)C(=O)c2ccc(NC(=O)C3CCC3)cc2OC[C@H]1C	nt	nt	nt	nt	4
CC(c1nc2ccccc2[nH]1)N(C(=O)C1=NNC(=O)CC1)c1ccccc1 (centres undefined)	nt	nt	-1	nt	4
Cn1cc(Br)c(C(=O)N/N=C/c2cc3c(cc2Cl)OCO3)n1	34	89*	28	15	47*
Cc1noc(C)c1NC(=O)N(C)C[C@@H]1Oc2c(NC(=O)NC3CCCCC3)cccc2C(=O)N([C@H](C)CO)C[C@@H]1C	nt	nt	nt	nt	2
CC(C)C#Cc1cnc2c(c1)C(=O)N([C@@H](C)CO)C[C@@H](C)[C@H](CN(C)C(=O)Nc1ccccc1F)O2	nt	nt	nt	nt	2
Cc1cc(C)nc(NC(=O)c2cccc(Br)c2)n1	-5	nt	0	-5	-4
COC(=O)c1ccc(CSc2ccccc2NC(=S)Nc2cccc(SC)c2)o1	nt	nt	9	nt	54*
O=C(c1ccc(F)cc1)N1CCCC(N2CCN(Cc3ccc4c(c3)OCO4)CC2)C1 (centres undefined)	-63	-2	2	-54*	-4
CC(C)(C)c1nnc(NC(=O)c2ccc3c(c2)OCO3)s1	29	121*	?	31	nt
SMILES	HSF1 activator	MITF act	Wnt bcat act	HSF1 inhib	esBAF inh
O=S(=O)(C/C(=C/CO)S(=O)(=O)c1ccccc1)c1ccccc1	-79	nt	nt	-77*	-53
Nc1cccc2c1C(=O)N(C(=O)c1ccco1)C2=O	-2	-5	2	-16	-1
Cc1ccc(OCC(O)CN2C(=O)NC(C)(C)C2=O)cc1 (centres undefined)	6	-4	nt	-2	-1
O=C(Oc1c(CN2CCOCC2)cc(Cl)c2cccnc12)c1cccs1	-16	-71	47*	-18	-10
COc1ccc(NC(=O)Nc2ccc3c(c2)C(=O)N([C@H](C)CO)C[C@H](C)[C@H](CN(C)C(=O)Nc2ccc(F)cc2)OCCCC[C@@H](C)O3)cc1	nt	nt	nt	nt	-2
N#C[C@@H]1[C@H](c2ccccc2)[C@@H](CO)N1S(=O)(=O)c1ccc(F)cc1	nt	nt	nt	nt	0
COC(=O)c1ccccc1NC(=O)CSc1nnc(C(CO)NC(=O)c2ccccc2)n1C (centres undefined)	-77	-6	-1	-71*	-1
Cc1ccc(C)c(N(C(=O)c2csnn2)C(C(=O)NC2CCCC2)c2ccncc2)c1 (centres undefined)	9	-3	-2	-3	-1
Cc1ccc(Nc2ncnc3ccccc23)cc1	30	?	nt	3	46*
COc1ccc(C(=O)N/N=C/c2sc3ccccc3c2O)cc1	10	-31	nt	-3	nt
Clc1ccc(CO/N=C/c2c(-c3ccccc3)nc3n2CCS3)c(Cl)c1	74*	nt	nt	30	-7
Cc1cc(C(=O)CN2C(=O)c3cccc(N)c3C2=O)c(C)n1Cc1cccs1	24	106*	20	12	43*
O=C(C1CCCN(S(=O)(=O)c2ccc(Cl)cc2)C1)N(Cc1cccs1)C1CC1 (centres undefined)	-73	-9	0	-65*	7
Cc1noc(C)c1S(=O)(=O)Nc1ccc2c(c1)C(=O)N([C@@H](C)CO)C[C@@H](C)[C@H](CN(C)S(=O)(=O)c1cn(C)cn1)OCCCC[C@@H](C)O2	nt	nt	nt	nt	6
Cc1cc(NC(=O)c2ccc(Cl)cc2)cc(C)c1OCC(=O)N1CCOCC1	54*	36	8	23	18
C=CCNC(=O)c1ccc(-c2cccc([N+](=O)[O-])c2)o1	26	52	9	2	46*
COc1ccc(/C=N/N2C(=O)CSC2=S)cc1	-7	11	nt	8	-5
CC(C)NC(=O)N[C@H]1C=C[C@@H](CC(=O)NCCCN(C)C)O[C@@H]1CO	nt	nt	nt	nt	6
C[C@@H]1CN([C@@H](C)CO)C(=O)c2cc(NC(=O)C3CC3)ccc2O[C@@H]1CN(C)Cc1ccccc1	nt	nt	nt	nt	-2
COCc1nc2oc3ccccc3c(=O)c2cc1C(=O)OC	8	88*	17	1	48*
CCOC(=O)c1c(C)oc2c1c(C(c1cccnc1)N1CCOCC1)c(O)c1ccccc12 (centres undefined)	1	45	nt	2	69*
CCC(C)NC(=O)c1ccc2nc(-c3ccc(OC)c(OC)c3)c(-c3ccc(OC)c(OC)c3)nc2c1 (centres undefined)	-7	0	-1	2	7
CC1/C(=C\c2ccc(Cl)cc2)C(=O)C2CC1C2(C)C (centres undefined)	-10	-2	0	0	6
COc1ccc(OC)c(NC(=O)CSc2nnc(C3CCCCC3)n2-c2ccccc2)c1	3	-19	57*	4	0
Cc1ccc(N/C=C/C(=O)c2ccc(C)cc2)cc1	4	63	nt	3	2
O=C(NC1=NCCS1)c1cccc(F)c1	27	nt	7	3	nt
COc1ccc(C(=O)c2c(C(F)(F)F)oc3c2C(=O)c2ccccc2C3=O)cc1	-94	-103	nt	-94*	nt
CCOc1ccc2c(=O)c(Oc3ccccc3OCC)coc2c1	19	56	0	18	64*
COc1ccc(NC(=O)N(C)C[C@H]2Oc3ccc(NS(=O)(=O)c4ccccc4)cc3CC(=O)N([C@H](C)CO)C[C@@H]2C)cc1	nt	nt	nt	nt	5

Screening data: PubChem BioAssay, Broad Institute
